Results reported in PubChem BioAssay (NCI).
About 83,000 compounds went through this panel and 20% of them were active in at least one assay; those are over-represented in the sample as a whole.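 The endpoint reported here, percent growth, reads 100 for growth as untreated, 0 for no net growth and -100 for all cells dead.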 Values without a mark were called inactive. How the source made its calls: active means growth percent below 10; inactive means the rest.

system: KM12 colon; assay: NCI-60 one-dose screen, 48 h (100 = growth as untreated, 0 = no growth, -100 = all killed); conditions: 10 µM

Row | SMILES | growth
1 | Cc1ccc(C)n1-c1ccsc1C(=O)NNC(=O)CCl | 104%
2 | C/C(=C\c1cc(Cl)ccc1OCC(=O)O)[N+](=O)[O-] | 105%
3 | COc1cc2nn(-c3ccccc3N)nc2cc1OC | 103%
4 | CCS(=O)(=O)CCCl | 99.1%
5 | CC(=O)C1CCCCC1 | 100%
6 | COc1ccc(NC(=O)CCl)cc1 | 85.5%
7 | CC1CCCCN1C(=S)Nc1ccc(S(=O)(=O)N2CCCCC2)cc1 (centres undefined) | 97.1%
8 | CN(C)c1nc2c([nH]1)c(=O)n(C)c(=O)n2C | 109%
9 | O=C1NC(=O)C2C(=O)NC(=O)C1C21CCc2ccccc21 (centres undefined) | 105%
10 | c1csc(-c2cc(-c3cc(-c4cccs4)[nH]n3)n[nH]2)c1 | 105%
11 | CC(=O)CC(=O)N(C)C | 102%
12 | CS(=O)CC1=NC(=N)N=C1CS(C)=O (centres undefined) | 108%
13 | COc1cc(OC)c2ccc(=O)oc2c1 | 98.9%
14 | Cc1ccc(/C=C2\SC(=S)N(c3ccc(F)cc3)C2=O)o1 | 78.2%
15 | N/N=C(/Cc1ccccc1)NNC(N)=S | 101%
16 | COc1cc2c(cc1OC)[C@H](C(=O)O)[C@@H](c1ccc(OC(C)C)c(OC)c1)N(C)C2=O | 107%
17 | O=c1cc(-c2ccccc2)nc2cc(-c3ccco3)[nH]n12 | 69.5%
18 | CC(C)NC(=O)OCc1c(COC(=O)NC(C)C)c(-c2ccc(Cl)c(Cl)c2)n2c1SCC2 | 77.6%
19 | CCOC(=O)c1cc(/C=C/c2cccc(Cl)c2)on1 | 57.4%
20 | C/C(=C\c1ccc([N+](=O)[O-])cc1)C(=O)O | 103%

Row | SMILES | growth
21 | Cc1cc2nc(CC(=O)c3ccccc3)c(=O)[nH]c2cc1C | 100%
22 | CCNCCCCNCCCCNCCCCNCCCCNCC | 62.1%
23 | CC(C)(O)C#CC#CC(C)(C)O | 108%
24 | COc1cc(-c2ccc(NC(=O)NC3CC3)c(OC)c2)ccc1NC(=O)NC1CC1 | 71.8%
25 | COc1nc(N)nc2c1ncn2C1OC(CO)CC1O (centres undefined) | 103%
26 | COC(=O)c1cc(-c2ccc(Cl)c(Cl)c2)[nH]c(=O)c1C#N | 109%
27 | c1ccc2c(c1)Sc1ccccc1S2 | 108%
28 | C=CCNc1nnc(C)s1 | 101%
29 | CCCCNC(=O)C(=O)NCCCC | 102%
30 | COc1ccc2c(c1)CCc1c-2n[nH]c1-c1[nH]nc2c1CCc1cc(OC)ccc1-2 | 47.6%
31 | CC(=O)Cc1cc(-c2cc(CC(C)=O)[nH]n2)n[nH]1 | 105%
32 | C1CNC(C2=NCCN2)=N1 | 95.4%
33 | COC(=O)c1[nH]c(=O)c(C#N)c(C(=O)OC)c1C(=O)c1ccccc1 | 102%
34 | CC1=CC(=O)c2ccccc2C1=O | 104%
35 | COC(=O)C(C)Oc1ccc(OC#N)cc1 (centres undefined) | 99.8%
36 | CCOC(=O)C(=O)C=P(c1ccccc1)(c1ccccc1)c1ccccc1 | 99.6%
37 | CNC(=S)NC(C)(C)C | 106%
38 | O=C(Cc1ccc(OCc2ccccc2)cc1)NCc1ccc2c(c1)OCO2 | 33.1%
39 | O=C(Nc1cccc(NC(=O)Nc2cc(C(F)(F)F)ccc2Cl)c1)Nc1cc(C(F)(F)F)ccc1Cl | 12.1%
